pAkt inh – Akt phosphorylation inhibition; Neuro2A IGF-stimulated pAkt S473 HTRF, 20 min; active compounds read low; activity change, % for hits at 50 µM; actives 0.32% (n = 360,000); AID 651550; in the data active means activity change below about -80%; inconclusive means mostly about -51% to -80%; further: on the % scale 0 is the no-effect control and ±100 the full control effect
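Neuro2A cells in DMEM with 0.5% FBS, overnight at 37 deg C, given compound at single 50 µM final, then IGF (6 nM final) for 20 min at 37 deg C. Lysed; phospho-Akt Ser473 by HTRF after 24 h, 665/615 ratio.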
aSyn yeast inh – alpha-synuclein toxicity inhibition in yeast. Yeast expressing alpha-synuclein, growth rescue, BacTiter-Glo, 24 h. Potency, µM (top dose mostly 46.1 µM), without a hit: at the highest dose growth rescue (activation), hits mostly activators. actives 0.14% (n = 370,000). AID 652106; further: potency means the concentration at half of the fitted maximal effect; % of control where 0% means no effect; nearly all actives have a fitted effect of over 65% in size
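Rescue of yeast growth: cells expressing toxic alpha-synuclein, induced in galactose at OD600 0.02, incubated with compound 24 h at 30 C. ATP luminescence quantified growth; inhibitors of toxicity appear as activators.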
TDP-43 yeast inh – TDP-43 toxicity inhibition in yeast. TDP-43 expressing yeast growth rescue, BacTiter-Glo, 24 h. Potency, µM (top dose mostly 46.1 µM), inactives show at the highest dose growth rescue (activation), hits mostly activators. actives 1.8% (n = 410,000). AID 652104; further: potency means the concentration at half of the fitted maximal effect; % of control where 0% means no effect; nearly all actives have a fitted effect of over 50% in size
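Cell-based yeast growth screen: TDP-43 expression induced in galactose, inoculum OD600=0.02 after raffinose pregrowth to mid-log. Read-out BacTiter-Glo luminescence at 24 hr, 30 deg C; inhibition of toxicity seen as signal increase.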
FUS yeast rescue – suppressors of FUS proteinopathy in yeast | actives 0.24% (n = 390,000) | S. cerevisiae FUS-expressing, growth rescue, OD600, 24 h | Potency, µM (top dose mostly 76.6 µM), usual class: activators;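 further: potency means the concentration at half of the fitted maximal effect; plate controls were DMSO vehicle for no effect and reference control for full effect; nearly all actives have a fitted effect of over 55% in size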
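Restored growth of FUS-toxic S. cerevisiae, read as 600 nm absorbance after 24 h at 30C in galactose medium (starting OD 0.005). Controls CP55940 and DMSO.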
Abeta yeast res – compounds reversing amyloid beta toxicity in yeast. AID 1347071. actives 0.063% (n = 410,000). Potency, µM (top dose mostly 46.1 µM), most hits filed as activators. yeast expressing A-beta42, growth rescue, OD600, 48 h; response scale: 0% DMSO, 100% iron-clioquinol control; further: potency means the concentration at half of the fitted maximal effect; nearly all actives have a fitted effect of over 55% in size
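Yeast A-beta toxicity model in growth medium with pinned compounds, 48 h at 30 C; growth read as absorbance at 600 nm. Normalized to FeCl3/clioquinol equimolar mix (positive) and DMSO (negative).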
* = called active by the depositor; i = inactive; ? = inconclusive; . = no result given; [ ] = dose if it differs, or a comment. Rows were chosen to be rich in hits. Some 2.3% of all compounds tested hit in one or more screens of this group. Unless noted, the call rests on the fitted dose curve; in most records, active means well fitted curve in the direction sought with a large enough effect; inconclusive means small, poorly fitted or top-dose-only effect, or another doubt; inactive means no such curve, though single readings can be large; an effect the other way counts as inactive or inconclusive.

SMILES | pAkt inh | aSyn yeast inh | TDP-43 yeast inh | FUS yeast rescue | Abeta yeast res
CCOc1c(C)cc2[nH]c(CCC(=O)O)nc2c1C | -111.6%* | 0.3% | 2.1% | i | i
COc1ccc(C)cc1NC(=O)N1CCC(CN2CCC(C)CC2)CC1 | . | . | -2.3% | i | i
FC(F)(F)c1ccccc1Cc1c(-c2cccc(Br)c2)nc2c3ccccc3ccn12 | i | 2.1% | 14.1µM* | i | i
COc1cc(NC(=O)CC2C(=O)N(c3ccc(Cl)cc3)C(=O)N2Cc2cccs2)cc(OC)c1 (configuration not stated) | . | . | 10.6% | i | i
COc1ccccc1/C=C1/C(=O)ON=C1C | i | -9.2% | 14.1µM* | i | i
COc1ccc(OCCC(=O)OCC(=O)NCc2ccco2)cc1 | i | 7.9% | -3.6% | i | i
CC(=O)c1cccc(NC(=O)c2nc(-c3ccccc3)n(-c3cccc(Cl)c3)n2)c1 | . | . | 35.5µM* | ? | i
CC(=O)Nc1ccc2nc(SCc3ccccc3)sc2c1 | . | . | 17.8µM* | i | i
S=c1[nH]nc(-c2ccc(Cl)cc2)n1/N=C/C=C/c1ccco1 | i | 14.7% | -20.6%[1.82 µM] | ? | 5.01µM*
Cc1cc(NC(=O)Nc2cccc(Cl)c2)n(-c2ccccc2)n1 | i | 3.9% | -2.2% | i | i
Cc1ccc(-c2nc(C(=O)NC3CCCCCC3)no2)cc1 | i | -3.3% | 17.8µM* | i | i
Cc1ccc(Nc2nc(C(=O)N3CCC(C(=O)N4CCN(C)CC4)CC3)cs2)cc1 | i | -2.5% | 11.0% | i | i
C/C(=N\NC(=S)NC(C)C)c1ccccc1 | i | -9.2% | 22.8% | i | 11.2µM*
COc1ccc(N2CC(c3nc(-c4cc(OC)c(OC)c(OC)c4)no3)CC2=O)cc1Cl (configuration not stated) | . | . | 6.5% | i | i
O=C(Nc1ccccc1)c1ccc2c(O)c(S(=O)(=O)c3ccc(Cl)cc3)c(=O)[nH]c2c1 | . | . | 12.9% | i | i
CCCN1C(=O)CN(C2CCCCCC2)C(=O)C1c1ccc(OCC)c(OC)c1 (configuration not stated) | . | . | -1.5% | i | i
Cn1cnc([N+](=O)[O-])c1S(=O)(=O)c1ccc(Cl)cc1 | i | -0.5% | 14.1µM* | i | i
CCCN1C(=O)c2[nH]nc(-c3ccccc3O)c2C1c1cccc(OCc2ccccc2)c1 (configuration not stated) | . | . | 24.2% | i | i
O=C(Nc1c(C(=O)Nc2cccc(F)c2)oc2ccccc12)c1ccc2c(c1)OCO2 | -111.5%* | -2.4% | -20.1% | i | i
Cc1ccc(Cn2c(-c3ccccc3)nc3ccccc32)cc1 | . | . | 25.1µM* | i | i
Cc1ccc(CNc2ccc(-c3nc(-c4ccncc4)no3)cc2[N+](=O)[O-])cc1 | . | . | -19.9% | i | i
CCC(=O)N1CCc2cc(Br)cc(S(=O)(=O)N3CCCC(C(=O)Nc4ccc(C(C)C)cc4)C3)c21 (configuration not stated) | . | . | -7.9% | 8.91µM* | i
NNC(=O)c1cc2cc(Oc3ccccc3)ccc2[nH]1 | i | 0.8% | 10µM* | i | i
CCOc1ccc(/C=C/c2nc(C#N)c(NCCc3ccccc3)o2)cc1 | . | . | 18.8% | i | i
Cc1ccccc1CNC(=O)c1cccc(NC(=O)N2CCSc3ncccc32)c1 | . | . | 3.5% | i | i
SMILES | pAkt inh | aSyn yeast inh | TDP-43 yeast inh | FUS yeast rescue | Abeta yeast res
CCOC(=O)c1cc(-c2ccccc2)n(-c2cccc(C(=O)Nc3cccc(F)c3)c2)c1C | . | . | 4.1% | i | i
CCc1cccc(N=c2c([N+](=O)[O-])nn(-c3ccc(Cl)cc3)n2O)c1 | i | 4.0% | 7.94µM* | i | i
O=C(N/N=C/c1ccncc1)c1ccccc1OCc1ccc(Br)cc1 | i | 25.7% | 31.6µM* | i | i
COc1cccc(Cn2c(=O)cc(C)c3c(C)nn(-c4ccc(C)cc4)c32)c1 | . | . | 24.9% | i | i
O=C(CSc1nnnn1C1CCCC1)Nc1ccc(F)cc1 | -110.4%* | -3.2% | 15.8% | i | i
Cc1onc(-c2ccccc2)c1C(=O)N/N=C/C(Br)=C/c1ccccc1 | i | ? | 17.8µM* | . | i
Cc1nn(Cc2ccccc2Cl)c(C)c1C(=O)NC1=NCCS1 | i | -13.4% | 14.4% | i | i
CC(=O)c1cc(-c2ccc(F)cc2)n(CC(=O)NC2CCCCCC2)c1C | . | . | 10.0% | i | i
O=C(Nc1ccccn1)c1cccc(S(=O)(=O)N2CCCc3ccccc32)c1 | i | 9.1%[1.84 µM] | 25.1µM* | i | i
CC1=C(c2ccc(C(C)C)cc2)S(=O)(=O)N=C1N1CCC(C(=O)Nc2ccc(C)cc2)CC1 | . | . | 27.6% | i | i
CC(C)(C)c1ccc(C(=O)CCCN2CCC(OC(c3ccccc3)c3ccccc3)CC2)cc1 | . | -35.1% | . | . | .
CCCc1cc(=O)[nH]c(SCC(N)=O)n1 | -125.2%* | 5.4% | 3.7% | i | i
CCOc1ccccc1NC1(c2ccccc2)C(=O)c2ccccc2C1=O | . | 9.6% | 3.9% | i | i
O=C(O)c1cc([N+](=O)[O-])ccc1Nc1ccccc1 | i | 1.6% | 11.9% | . | i
CC1(C)SC2c3ccccc3C(=O)N2[C@@H]1C(=O)NC1CC1 (some centres not stated) | i | -4.6% | 1.26µM* | i | i
O=C(Nc1cc(Sc2ccccn2)cc([N+](=O)[O-])c1)c1cccc(F)c1 | i | 3.2% | 22.4µM* | . | i
CCCCCCOc1ccc(C(=O)O)cc1C#N | i | -17.2% | 22.4µM* | . | i
CCN(CC)c1nc(NN)nc(Nc2ccc(C)c(Cl)c2)n1 | i | -9.5% | 12.6µM* | i | ?
CCc1ccccc1NS(=O)(=O)c1cc2c(cc1C)n(C)c(=O)c(=O)n2C | i | -7.3% | 0.0% | i | i
CCOc1ccc(CNC(=O)CSc2c3c(nc4ccc(Cl)cc24)CCCC3)cc1 | . | . | 20.3% | i | i
Cc1ccc[n+](CC(=O)Nc2cccc([N+](=O)[O-])c2)c1 | i | 1.1% | -1.4% | i | i
O=C(Nc1ccc(Oc2ccccc2)cc1)c1csc(COCCO)n1 | i | 3.2% | 12.6µM* | i | i
Nc1cc([N+](=O)[O-])ccc1Nc1ccccc1 | i | 8.0% | 14.1µM* | i | i
CCC(C(=O)Nc1nc(C)c(C)s1)c1ccccc1 (configuration not stated) | i | -1.7% | 17.8µM* | i | ?
CCOc1ccccc1NC(=O)c1ccccc1NC(=O)c1ccco1 | i | -4.3% | 14.8% | i | i
CCOc1ccc(NC(=O)CN(C)C(=O)c2ccccc2OCc2cccc(C)c2)cc1OCC | i | -6.1% | 5.7% | . | i
Cc1cccc(Cn2c(C(C)O)nc3ccccc32)c1 (configuration not stated) | i | 0.3% | 11.1% | i | i
O=[N+]([O-])c1cccc(-c2cc(-c3cc(Br)ccc3O)[nH]n2)c1 | i | -7.1% | 12.6µM* | i | i

High-throughput results from PubChem BioAssay.
